# Most compounds without a hit are left out; they make up all but 22% or so of the library.
# Pf growth 96h: inhibits malaria parasite growth, 96 h. Potency, µM (highest dose often 28.7 µM), usual class: inhibitors. P. falciparum luciferase reporter growth, 96 h. AID 504834. hit rate 6.9% among 320,000
#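 Infected RBCs, 2% Hct / 0.05% parasitemia final; luciferase-reporter P. falciparum; cpd 96 h, 37 C, 5% CO2; luciferase detection reagent; luminescence.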
# Pf growth 48h: inhibits P. falciparum growth in the first generation, 48 h. P. falciparum luciferase growth in erythrocytes, 48 h. hit rate 5.9% among 310,000. Potency, µM (series often up to 28.7 µM), actives largely listed as inhibitors
#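 Luminescence readout; reporter = integrated firefly luciferase in P. falciparum. RBC culture at 2% hematocrit, 0.1% parasitemia final, 37 C/5% CO2; decreased signal taken as growth inhibition.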
# Shiga inhibitor: blocks Shiga toxin action in Vero cells. Vero cells, Shiga toxin protein synthesis inhibition reporter. inhibition, % at 38.7 µM. hit rate 9.2% among 290,000. AID 2315; in the data active = inhibition mostly above about 28%, no sharp cut-off; inactive = mostly below about 43%
# LmPK inh: LmPK (Leishmania mexicana) enzyme inhibition; Potency, µM (series often up to 57.5 µM), most hits filed as inhibitors; hit rate 0.37% among 290,000; AID 1721; Q27686; purified LmPK, Kinase-Glo ATP luminescence, 1 h
# Target sequence (Q27686 whole entry, looked up): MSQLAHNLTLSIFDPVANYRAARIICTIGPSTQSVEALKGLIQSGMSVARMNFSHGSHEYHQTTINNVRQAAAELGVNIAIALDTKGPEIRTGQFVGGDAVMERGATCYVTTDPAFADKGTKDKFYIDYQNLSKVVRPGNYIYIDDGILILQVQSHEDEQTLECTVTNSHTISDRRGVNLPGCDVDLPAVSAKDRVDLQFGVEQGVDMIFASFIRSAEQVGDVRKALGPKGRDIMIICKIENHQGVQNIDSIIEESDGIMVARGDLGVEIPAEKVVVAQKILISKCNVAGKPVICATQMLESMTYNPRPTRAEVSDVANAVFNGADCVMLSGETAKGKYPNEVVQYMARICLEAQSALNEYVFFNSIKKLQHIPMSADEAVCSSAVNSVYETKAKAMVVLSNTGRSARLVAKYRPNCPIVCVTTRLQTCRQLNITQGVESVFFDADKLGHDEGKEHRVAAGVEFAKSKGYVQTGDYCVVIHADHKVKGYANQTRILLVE
#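 ATP generated from ADP (0.1 mM) and PEP (0.5 mM) by 0.1 nM LmPK over 1 h at room temperature (pH 7.2 imidazole buffer) was detected by coupled luciferase luminescence. Values were normalized to uninhibited and no-enzyme wells.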
# Cycloheximide cs: counter-screen hit for Shiga toxin inhibitors, cycloheximide. max response, %. hit rate 12% among 300,000. AID 2314. cell reporter, cycloheximide protein synthesis inhibition counterscreen; in the data active = max response mostly above about 13%, no sharp cut-off; inactive = mostly below about 14%; note: read at 38.3 µM for the half of the compounds with a filed dose
# Hits are given with their value; – = inactive; ? = inconclusive; · = no result shown; ! = not active in a repeat; [ ] = dose if it differs, or a comment. Unless noted, calls come from the whole dose curve; as a rule, active = well fitted inhibition curve with a large enough effect; inconclusive = small, poorly fitted or top-dose-only effect, or another doubt; inactive = no such curve, though single readings can be large or run the other way.
SMILES,Pf growth 96h,Pf growth 48h,Shiga inhibitor,LmPK inh,Cycloheximide cs
CCN(c1ccc(OC)cc1)S(=O)(=O)c1ccc2c(c1)CC(C)N2C(=O)C1CC1 (centres undefined),?,?,–,–,22
O=C(Nc1ccccc1N1CCCCC1)C1CCN(C(=O)c2ccc(Cl)cc2)CC1,–,?,·,·,·
C#CCn1c(=NC(=O)c2ccc(Br)s2)sc2cc(NC(C)=O)ccc21,–,–,–,–,–
CCCCn1c(O)c(N=Nc2ccccn2)c2ccccc21,?,–,–,–,–
CC(=O)c1ccc(NC(=O)Nc2cccc3ccccc23)cc1,–,–,–,–,27
O=C(Nc1ccccc1Cl)C1CCCN(S(=O)(=O)c2cccc3cccnc23)C1 (centres undefined),–,?,–,–,–
CCN(CC)CCn1c2c(c(SCC(=O)Nc3cccc4ccccc34)nc1=O)CCCC2,–,?,·,·,·
Fc1ccc(-c2nnc(CSc3nnc4ccccn34)o2)cc1,–,–,–,–,40
CN(c1ccc(C(=O)N2CCOCC2)cc1)S(=O)(=O)c1ccc(Cl)cc1,–,–,34,–,10
Cc1c(C(=O)NCC2CCCO2)oc2ccc3c(c12)C(=O)CC(C)(C)O3 (centres undefined),–,–,75,–,40
O=C(NCc1ccccc1)c1ccc(NC(=O)c2ccccc2F)cc1,?,–,–,–,–
Cc1csc(NC(=O)CSCC(=O)O)c1-c1nc2ccccc2s1,–,?,–,–,–
COc1ccc(N2C(=O)CSC23C(=O)Nc2ccccc23)cc1OC (centres undefined),·,–,–,–,–
Cc1nc2c(=O)n(C)c(=O)n(C)c2nc1Cl,–,–,–,–,–
COC(=O)c1cc(Br)c(=O)n(Cc2ccc3c(c2)OCO3)c1,9.28µM,?,–,–,–
CCN(CC)S(=O)(=O)c1ccc(/C=C/C(=O)Nc2cccc(F)c2)cc1,2.94µM,?,–,–,33.3
COc1ccccc1CC(NC(C)=O)C(=O)NC1CCN(C(=O)Nc2ccccc2F)CC1 (centres undefined),–,–,–,–,–
O=c1c2ccccc2ncn1CCCSc1ccc(Cl)cc1,–,–,–,–,–
COc1ccc(CNC(=O)c2noc3c2CCCC3)cc1,–,–,114,–,28
CCc1ccc(CN2CCC(C(=O)Nc3ccc(-n4nc(C)cc4C)cc3)CC2)o1,?,6.6µM,–,–,–
Cc1cc(Br)ccc1NC(=S)NCCc1ccccc1,12µM,–,–,–,–
CCC(C)NC(=O)C1CCCN(S(=O)(=O)c2ccc3c(c2)CC(C)N3C(=O)C2CC2)C1 (centres undefined),?,?,–,–,–
CC(C)CN(CC(C)C)CC(O)COc1ccc([N+](=O)[O-])cc1 (centres undefined),–,12µM,–,–,–
C=CCN=C(NC#N)SCC(=O)c1cccc(OC)c1,–,–,63,–,61
Cc1ccnc(NC(=O)c2ccc(Br)s2)c1,–,–,90,?,70
SMILES,Pf growth 96h,Pf growth 48h,Shiga inhibitor,LmPK inh,Cycloheximide cs
COc1ccc(-c2cc(-c3cc(C)ccc3O)[nH]n2)cc1,?,?,80,–,49
O=C(NC(=S)N1CCCc2ccccc21)c1ccccc1,?,–,68.7,–,24.7
Fc1ccc(COc2cccc3cccnc23)cc1,–,–,91,–,41
CC(=O)N1c2ccc(S(=O)(=O)NCCC(=O)Nc3cccc(Cl)c3)cc2CC1C (centres undefined),–,–,–,–,–
CC[C@@]1(c2ccccc2)NC(=O)NC1=O,·,·,–,·,–
CC1Cc2cc(S(=O)(=O)N3CCCCC3C)ccc2N1C(=O)C1CCC1 (centres undefined),10.4µM,?,–,–,–
O=C(Nc1ccc(NC(=O)C2CC2)nc1)c1cnccn1,–,–,–,–,–
O=C(NCc1ccccc1)c1cc(-c2cccs2)on1,–,–,77,–,43
CSc1nnc(CCNS(=O)(=O)c2ccccc2Br)n1C,–,–,–,–,–
C[n+]1c2n(c3ccccc31)N=C(c1ccccc1)CS2,?,2.08µM,–,–[11.5 µM],–
Cc1ccc2sc(-c3ccc(NC(=O)/C=C\C(=O)O)cc3)nc2c1,?,–,112,–[11.5 µM],40
COCCNC(=O)COc1ccccc1Cl,·,–,–,–,–
CCCS(=O)(=O)N1CCCC(C(=O)Nc2ccc3c(c2)CCC3)C1 (centres undefined),–,–,–,–,–
CCCc1nn(C)c2c(=O)[nH]c(-c3cc(S(=O)(=O)N4CCN(C)CC4)ccc3OCC)nc12,?,?,–,–,–
CCc1ccc(NC(=O)C2(c3ccccc3)CC2(Cl)Cl)cc1 (centres undefined),3.3µM,?,–,–,–
COc1cc(/C=C2/C(=O)NN(c3cccc(C)c3)C2=O)cc([N+](=O)[O-])c1O,–,–,–,–,–
COc1ccc(C2CC(=O)c3cnc(N4CCN(Cc5ccccc5)CC4)nc3C2)cc1 (centres undefined),–,11.7µM,–,–,–
CC(C)c1cccc(OCCN2CCCC2)c1,10µM,–,–,–,–
COC(=O)N/N=C\c1ccc(OC/C=C/c2ccccc2)cc1,–,?,–,–,14.7
COc1ccc(NC(=O)CSc2nnc(-c3cccnc3)o2)cc1,–,·,–,–,–
Cc1ccc(NC(=O)Nc2cccnc2)cc1Cl,?,?,63,–,37
O=C1Nc2ccccc2N=C(c2ccccc2)C1N1CCOCC1 (centres undefined),–,–,–,–,–
Fc1ccc(-n2nnc(-c3ccccc3)n2)cc1,–,–,–,–,–
COc1ccc2oc(C(=O)N(C)Cc3ccc(OC(F)F)cc3)c(C)c2c1,?,–,–,–,–
COc1ccc(-c2cn[nH]c2-c2ccc(O)cc2O)cc1,?,?,–,–,–
SMILES,Pf growth 96h,Pf growth 48h,Shiga inhibitor,LmPK inh,Cycloheximide cs
COc1ccccc1-c1nnc(NC(=O)Cc2ccccc2)o1,?,–,–,–,–
c1cncc(-c2nc(-c3ccc4c(c3)OCO4)cs2)c1,·,–,85.3,–,28.1
Cc1nnc(SCC(=O)N2CC(C)OC(C)C2)n1-c1ccccc1 (centres undefined),–,–,–,–,–
COCCN(C(=O)COC(=O)/C=C/c1ccc2ccccc2n1)c1c(N)n(Cc2ccccc2)c(=O)[nH]c1=O,?,?,–,–,11.0
CCCCOc1ccc(S(=O)(=O)N2CCCCCC2)cc1,12µM,–,–,–,–
c1cncc(-c2nc(-c3cccs3)cs2)c1,?,–,–,–,44
CCOC(=O)c1[nH]c(C)c(C(=O)NCc2ccc(Cl)cc2)c1C,?,?,–,–,–
CCN(CC(=O)NCc1ccc(Cl)cc1)C(=O)c1cc2ccccc2o1,–,–,–,–,–
O=C(CN1CC(c2ccccc2)CC1=O)OCc1ccccc1F (centres undefined),·,–,97.4,–,44.3
